Measurements from the supplement of paper PMC10849652.
The full data set covers some 8,800 targets. This sample favours those with a hit. About 0.5% of all pairs of compound and target were hits.

Assays:
Experiment in all cases: log2 fold change, soluble protein after heating vs DMSO (PISA); higher = thermal stabilisation; K562 lysate, 10 uM; active = over 0.2 and 3.5 SD of the protein, either way, in both replicates (recomputed)
[1] = compound: Cc1cn(-c2cc(NC(=O)c3ccc(C)c(Nc4nccc(-c5cccnc5)n4)c3)cc(C(F)(F)F)c2)cn1 [nilotinib]
Method in brief: (§1)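 Soluble protein was defined as the supernatant remaining after 21,000xg for 90 min, following pooling of heated aliquots and adjustment to 0.5% NP-40 at 4°C. Before that, crude K562 extract at 1 mg/mL protein in PBS pH 7.4 with 1 mM MgCl2 was treated with 10 μM compound for 30 min and heated for 3 min across 48°C-58°C. Quantification used TMTpro 16plex LC-MS/MS with channel sums equalised, and values are log-two fold changes in thermal stability relative to solvent controls from duplicates.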

[2] = compound: Cc1nc(Nc2n[nH]c3c2CN(C(=O)N[C@H](CN(C)C)c2ccccc2)C3(C)C)c2sccc2n1
Method in brief: as §1

[3] = compound: Cc1nc(Nc2ncc(C(=O)Nc3c(C)cccc3Cl)s2)cc(N2CCN(CCO)CC2)n1 [dasatinib]
Method in brief: as §1

[4] = compound: Cc1ncc(-c2ccnc(Nc3ccc(S(C)(=O)=O)cc3)n2)n1C(C)C
Method in brief: as §1

[5] = compound: Cn1cc(-c2ccc3c(c2)CCN3C(=O)Cc2cccc(C(F)(F)F)c2)c2c(N)ncnc21
Method in brief: as §1

[6] = compound: Cn1cc(CNCC2CCN(c3ncc(C(=O)NO)cn3)CC2)c2ccccc21 [quisinostat]
Method in brief: as §1

[7] = compound: Cn1cncc1[C@@](N)(c1ccc(Cl)cc1)c1ccc2c(c1)c(-c1cccc(Cl)c1)cc(=O)n2C [tipifarnib]
Method in brief: as §1

[8] = compound: NC(=O)Nc1cc(-c2cccc(F)c2)sc1C(=O)N[C@H]1CCCNC1
Method in brief: as §1

[9] = compound: NC(=O)c1cnc(N[C@@H]2CCCC[C@@H]2N)nc1Nc1cccc(-n2nccn2)c1
Method in brief: as §1

[10] = compound: NC1(c2ccc(-c3nc4ccn5c(=O)[nH]nc5c4cc3-c3ccccc3)cc2)CCC1
Method in brief: as §1

Measured: log2 fold change

GTF3C5 isoform 3 (UniProt Q9Y5Q8)
inactive: [1] 0.023 | [2] -0.023 | [3] -0.017 | [4] -0.018 | [5] 0.019 | [6] -0.063 | [7] -0.004 | [8] 0.05 | [9] -0.006 | [10] 0.005

KARS1 (UniProt Q15046)
inactive: [1] -0.017 | [2] -0.01 | [3] -0.031 | [4] -0.029 | [5] 0.02 | [6] 0.034 | [7] 0.02 | [8] 0.004 | [9] 0.013 | [10] 0.02

IMMT (UniProt Q16891)
Sequence of UniProt Q16891 (Q16891 whole entry, looked up): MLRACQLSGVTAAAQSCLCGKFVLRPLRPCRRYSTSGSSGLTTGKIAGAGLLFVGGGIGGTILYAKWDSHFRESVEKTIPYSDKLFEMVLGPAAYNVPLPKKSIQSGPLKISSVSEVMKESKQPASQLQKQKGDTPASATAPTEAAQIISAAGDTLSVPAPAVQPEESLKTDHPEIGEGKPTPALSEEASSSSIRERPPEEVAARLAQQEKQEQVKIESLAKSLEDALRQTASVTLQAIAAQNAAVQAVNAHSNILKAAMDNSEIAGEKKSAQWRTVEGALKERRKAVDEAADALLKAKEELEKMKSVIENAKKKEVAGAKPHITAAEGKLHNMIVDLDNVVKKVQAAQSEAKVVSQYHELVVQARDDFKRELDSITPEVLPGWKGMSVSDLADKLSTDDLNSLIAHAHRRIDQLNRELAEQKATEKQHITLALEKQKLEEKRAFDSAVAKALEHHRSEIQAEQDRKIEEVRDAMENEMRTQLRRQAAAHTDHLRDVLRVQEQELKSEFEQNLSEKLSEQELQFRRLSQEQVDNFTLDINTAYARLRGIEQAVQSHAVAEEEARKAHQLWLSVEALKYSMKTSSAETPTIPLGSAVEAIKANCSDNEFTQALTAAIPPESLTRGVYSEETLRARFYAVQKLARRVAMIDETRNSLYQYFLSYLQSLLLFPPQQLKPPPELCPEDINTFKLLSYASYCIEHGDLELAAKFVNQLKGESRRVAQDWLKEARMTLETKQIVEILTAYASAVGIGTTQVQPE
inactive: [1] -0.009 | [2] 0.016 | [3] -0.075 | [4] 0.037 | [5] 0.01 | [6] 0.041 | [7] -0.005 | [8] -0.007 | [9] -0.017 | [10] -0.035

HNRNPD isoform 3 (UniProt Q14103)
Sequence of UniProt Q14103 (Q14103 whole entry, looked up): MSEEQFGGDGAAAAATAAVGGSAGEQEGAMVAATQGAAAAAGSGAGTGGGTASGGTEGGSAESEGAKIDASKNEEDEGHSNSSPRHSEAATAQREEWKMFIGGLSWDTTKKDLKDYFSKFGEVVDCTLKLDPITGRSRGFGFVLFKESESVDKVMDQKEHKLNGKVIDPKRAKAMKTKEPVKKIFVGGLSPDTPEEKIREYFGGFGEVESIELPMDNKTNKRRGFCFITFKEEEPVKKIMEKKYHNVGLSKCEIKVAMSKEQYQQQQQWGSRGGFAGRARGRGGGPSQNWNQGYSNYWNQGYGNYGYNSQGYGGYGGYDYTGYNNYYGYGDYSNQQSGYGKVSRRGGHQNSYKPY
inactive: [1] 0.012 | [2] -0.073 | [3] 0.017 | [4] 0.017 | [5] 0.065 | [6] 0.005 | [7] -0.002 | [8] 0.021 | [9] 0.028 | [10] -0.033

IRF2BP1 (UniProt Q8IU81)
Sequence of UniProt Q8IU81 (Q8IU81 whole entry, looked up): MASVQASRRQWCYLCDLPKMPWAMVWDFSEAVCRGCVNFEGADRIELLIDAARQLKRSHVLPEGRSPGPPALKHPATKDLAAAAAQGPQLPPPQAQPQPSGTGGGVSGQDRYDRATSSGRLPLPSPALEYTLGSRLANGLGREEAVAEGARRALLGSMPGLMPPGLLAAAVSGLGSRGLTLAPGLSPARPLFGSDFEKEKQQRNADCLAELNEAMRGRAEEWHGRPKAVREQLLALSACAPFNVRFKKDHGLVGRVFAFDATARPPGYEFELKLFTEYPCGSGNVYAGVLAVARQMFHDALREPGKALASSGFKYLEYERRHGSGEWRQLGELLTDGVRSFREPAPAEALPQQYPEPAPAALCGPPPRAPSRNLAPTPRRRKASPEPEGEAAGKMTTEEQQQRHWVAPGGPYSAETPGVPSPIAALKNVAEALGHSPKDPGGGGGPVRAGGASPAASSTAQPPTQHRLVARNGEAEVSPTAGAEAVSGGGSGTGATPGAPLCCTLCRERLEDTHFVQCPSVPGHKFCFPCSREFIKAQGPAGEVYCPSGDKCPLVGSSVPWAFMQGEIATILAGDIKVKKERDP
inactive: [1] 0.018 | [2] 0.016 | [3] -0.082 | [4] -0.019 | [5] 0.032 | [6] -0.099 | [7] -0.124 | [8] 0.057 | [9] -0.03 | [10] 0.045

HAUS4 (UniProt Q9H6D7)
Sequence of UniProt Q9H6D7 (Q9H6D7 whole entry, looked up): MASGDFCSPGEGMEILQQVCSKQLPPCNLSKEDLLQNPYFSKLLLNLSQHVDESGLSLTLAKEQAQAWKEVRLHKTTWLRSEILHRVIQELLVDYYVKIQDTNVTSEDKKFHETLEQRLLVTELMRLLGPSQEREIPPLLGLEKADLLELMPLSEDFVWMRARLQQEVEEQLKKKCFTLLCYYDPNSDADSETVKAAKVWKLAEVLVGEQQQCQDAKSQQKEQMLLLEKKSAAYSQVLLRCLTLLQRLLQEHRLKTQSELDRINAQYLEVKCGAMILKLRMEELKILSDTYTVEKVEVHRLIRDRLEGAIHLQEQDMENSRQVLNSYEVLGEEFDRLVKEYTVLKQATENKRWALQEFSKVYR
inactive: [1] 0.03 | [2] -0.05 | [3] -0.052 | [4] 0.016 | [5] 0.052 | [6] -0.065 | [7] -0.021 | [8] 0.053 | [9] 0.014 | [10] -0.012

HSD17B12 (UniProt Q53GQ0)
Sequence of UniProt Q53GQ0 (Q53GQ0 whole entry, looked up): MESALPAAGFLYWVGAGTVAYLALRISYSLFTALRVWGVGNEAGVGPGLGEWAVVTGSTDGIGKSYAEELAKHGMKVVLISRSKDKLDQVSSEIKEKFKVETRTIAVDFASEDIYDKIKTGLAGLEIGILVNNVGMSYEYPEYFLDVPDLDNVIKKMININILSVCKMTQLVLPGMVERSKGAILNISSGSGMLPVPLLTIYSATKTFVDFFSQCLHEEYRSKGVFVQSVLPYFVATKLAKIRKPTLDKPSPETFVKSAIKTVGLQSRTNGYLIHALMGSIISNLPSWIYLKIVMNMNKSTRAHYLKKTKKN
inactive: [1] -0.024 | [2] -0.04 | [3] 0.016 | [4] 0.033 | [5] 0.007 | [6] 0.073 | [7] -0.118 | [8] 0.058 | [9] 0.012 | [10] -0.045

GOLGA6B (UniProt A6NDN3)
Sequence of UniProt A6NDN3 (A6NDN3 whole entry, looked up): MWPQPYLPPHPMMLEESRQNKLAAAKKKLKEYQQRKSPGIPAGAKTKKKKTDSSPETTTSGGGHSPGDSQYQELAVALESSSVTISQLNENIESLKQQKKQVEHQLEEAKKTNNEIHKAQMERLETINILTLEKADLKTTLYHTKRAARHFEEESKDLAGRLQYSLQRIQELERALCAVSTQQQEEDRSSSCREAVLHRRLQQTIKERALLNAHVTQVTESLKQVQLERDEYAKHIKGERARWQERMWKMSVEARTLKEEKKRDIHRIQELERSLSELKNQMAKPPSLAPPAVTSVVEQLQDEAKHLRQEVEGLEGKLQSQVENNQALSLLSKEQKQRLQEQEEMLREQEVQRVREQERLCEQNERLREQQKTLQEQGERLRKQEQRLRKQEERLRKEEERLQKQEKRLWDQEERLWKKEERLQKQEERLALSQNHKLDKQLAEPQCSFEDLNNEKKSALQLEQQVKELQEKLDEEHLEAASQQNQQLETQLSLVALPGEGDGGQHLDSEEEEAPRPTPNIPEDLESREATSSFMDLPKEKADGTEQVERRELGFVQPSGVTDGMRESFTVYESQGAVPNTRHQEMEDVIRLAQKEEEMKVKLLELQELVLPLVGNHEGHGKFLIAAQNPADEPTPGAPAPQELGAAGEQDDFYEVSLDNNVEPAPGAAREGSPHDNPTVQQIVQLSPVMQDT
inactive: [1] 0.039 | [2] -0.102 | [3] 0.009 | [4] -0.075 | [5] 0.161 | [6] -0.355 | [7] 0.051 | [8] 0.106 | [9] -0.008 | [10] -0.082

ILRUN (UniProt Q9H6K1)
Sequence of UniProt Q9H6K1 (Q9H6K1 whole entry, looked up): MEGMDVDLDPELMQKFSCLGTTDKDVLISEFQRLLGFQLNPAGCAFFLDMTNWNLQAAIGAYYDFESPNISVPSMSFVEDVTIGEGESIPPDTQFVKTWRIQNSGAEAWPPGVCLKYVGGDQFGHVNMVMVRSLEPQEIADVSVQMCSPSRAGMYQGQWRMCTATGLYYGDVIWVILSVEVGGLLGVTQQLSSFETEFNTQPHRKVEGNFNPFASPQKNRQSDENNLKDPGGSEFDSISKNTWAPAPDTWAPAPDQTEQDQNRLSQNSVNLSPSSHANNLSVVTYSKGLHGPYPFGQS
inactive: [1] -0.12 | [2] -0.038 | [3] -0.003 | [4] -0.073 | [5] 0.005 | [6] -0.047 | [7] -0.012 | [8] 0.033 | [9] 0.041 | [10] -0.038

GSTM4 (UniProt Q03013)
Sequence of UniProt Q03013 (Q03013 whole entry, looked up): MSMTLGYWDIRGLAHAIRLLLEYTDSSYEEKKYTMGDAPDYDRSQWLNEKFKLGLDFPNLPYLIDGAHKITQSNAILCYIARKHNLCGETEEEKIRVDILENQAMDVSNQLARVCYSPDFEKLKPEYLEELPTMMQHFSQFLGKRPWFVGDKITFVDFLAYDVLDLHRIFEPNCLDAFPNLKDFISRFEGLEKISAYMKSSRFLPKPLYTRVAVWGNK
inactive: [1] -0.163 | [2] 0.019 | [3] -0.047 | [4] 0.054 | [5] 0.118 | [6] 0.163 | [7] 0.008 | [8] -0.003 | [9] 0.024 | [10] -0.032

IFITM3 (UniProt Q01628)
Sequence of UniProt Q01628 (Q01628 whole entry, looked up): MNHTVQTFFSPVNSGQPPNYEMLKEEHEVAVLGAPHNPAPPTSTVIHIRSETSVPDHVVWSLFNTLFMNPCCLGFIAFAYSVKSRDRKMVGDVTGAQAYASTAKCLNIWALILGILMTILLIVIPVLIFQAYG
inactive: [1] 0.068 | [2] 0.055 | [3] 0.049 | [4] -0.013 | [5] 0.064 | [6] -0.069 | [7] -0.136 | [8] -0.044 | [9] -0.133 | [10] -0.051

HMGN5 (UniProt P82970)
Sequence of UniProt P82970 (P82970 whole entry, looked up): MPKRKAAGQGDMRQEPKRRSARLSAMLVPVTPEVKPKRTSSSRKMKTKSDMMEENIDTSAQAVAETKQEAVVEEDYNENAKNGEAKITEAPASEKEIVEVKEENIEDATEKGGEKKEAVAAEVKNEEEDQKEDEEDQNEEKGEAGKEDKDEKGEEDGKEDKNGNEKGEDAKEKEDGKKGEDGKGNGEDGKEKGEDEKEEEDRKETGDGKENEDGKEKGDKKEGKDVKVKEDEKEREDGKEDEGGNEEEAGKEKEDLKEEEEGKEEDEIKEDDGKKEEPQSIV
inactive: [1] 0.029 | [2] 0.001 | [3] 0.03 | [4] 0.019 | [5] -0.003 | [6] 0.074 | [7] 0.04 | [8] -0.042 | [9] -0.027 | [10] -0.003

INPP4A (UniProt Q96PE3)
inactive: [1] 0.012 | [2] -0.021 | [3] 0.028 | [4] 0.005 | [5] 0.123 | [6] -0.03 | [7] 0.03 | [8] 0.032 | [9] 0.015 | [10] 0.032

KIAA0930 isoform 2 (UniProt Q6ICG6)
Sequence of UniProt Q6ICG6 (Q6ICG6 whole entry, looked up): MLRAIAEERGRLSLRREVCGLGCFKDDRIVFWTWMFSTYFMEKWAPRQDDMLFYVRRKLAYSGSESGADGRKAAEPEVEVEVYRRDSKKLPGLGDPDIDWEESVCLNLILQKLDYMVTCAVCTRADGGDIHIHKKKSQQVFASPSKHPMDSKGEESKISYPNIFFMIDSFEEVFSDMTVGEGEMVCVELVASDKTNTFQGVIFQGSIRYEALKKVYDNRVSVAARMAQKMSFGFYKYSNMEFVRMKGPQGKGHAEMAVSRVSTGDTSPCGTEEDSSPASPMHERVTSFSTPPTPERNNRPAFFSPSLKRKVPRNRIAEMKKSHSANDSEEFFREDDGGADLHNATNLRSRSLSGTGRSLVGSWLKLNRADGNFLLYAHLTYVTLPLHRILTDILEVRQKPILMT
inactive: [1] -0.041 | [2] 0.05 | [3] 0.202 | [4] -0.109 | [5] -0.021 | [6] 0.03 | [7] -0.037 | [8] -0.026 | [9] -0.047

HAUS7 isoform 2 (UniProt Q99871)
Sequence of UniProt Q99871 (Q99871 whole entry, looked up): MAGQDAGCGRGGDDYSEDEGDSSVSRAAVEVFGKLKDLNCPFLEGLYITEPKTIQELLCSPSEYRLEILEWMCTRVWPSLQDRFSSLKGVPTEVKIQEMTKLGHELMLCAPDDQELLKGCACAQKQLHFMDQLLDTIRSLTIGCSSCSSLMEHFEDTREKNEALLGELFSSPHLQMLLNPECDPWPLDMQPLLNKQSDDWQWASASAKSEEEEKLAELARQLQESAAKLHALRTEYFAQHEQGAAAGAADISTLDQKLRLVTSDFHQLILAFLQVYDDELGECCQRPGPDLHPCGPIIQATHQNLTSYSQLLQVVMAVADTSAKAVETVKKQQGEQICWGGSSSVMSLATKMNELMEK
inactive: [1] 0.021 | [2] 0.007 | [3] 0.015 | [4] 0.055 | [5] -0.026 | [6] -0.037 | [7] -0.011 | [8] 0.063 | [9] 0.024 | [10] -0.047
